Assay [1] in a line: qHTS assay to identify small molecule antagonists of the sonic hedgehog signaling (Shh) pathway (AID 1259369; calls by dose curve; further: nearly all actives have a fitted effect of over 45% in size; further: potency means the concentration at half of the fitted maximal effect). A digest of the protocol: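 NIH/3T3-derived 3T3Gli1-Luc cells with stably integrated Gli1-Luc reporter were preincubated 4hr at 37 C, then given compounds in DMSO plus Shh conditioned medium and incubated 24hr. Firefly luciferase luminescence read after 30min reagent at room temperature.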
Background: Quantitative high-throughput screening tests each substance at several concentrations.

Assay [2] can be described thus: qHTS assay to identify small molecule agonists of the androgen receptor (AR) signaling pathway in the presence of an antagonist - cell viability counter screen (AID 1259379). Further: nearly all actives have a fitted effect of over 25% in size. Further: potency means the concentration at half of the fitted maximal effect. Summed up:
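MDA-kb2 human breast carcinoma cells (stable MMTV-luciferase, AR/GR responsive) were seeded 3,000 cells/well, pre-incubated 5 hr at 37C without CO2, then given 3.0uM nilutamide and compounds at 15 concentrations for 16 hr. Viability was read by CellTiter-Fluor fluorescence.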

The nature of assay [3]: qHTS assay to identify small molecule agonists of the estrogen receptor beta (ER-beta) signaling pathway - cell viability counter screen (AID 1259380). Further: nearly all actives have a fitted effect of over 30% in size. Further: potency means the concentration at half of the fitted maximal effect. A digest of the protocol:
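ER-beta-UAS-bla HEK293T cells in medium with 2% charcoal-stripped FBS were preincubated 6 hr at 37C, dosed with compound in DMSO for 16 hr, then after the bla read, CellTiter-Glo was added for 30 min at room temperature; luminescence recorded.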

Assay [4] addresses Androgen receptor (Homo sapiens) (UniProt P10275). Kind of assay: qHTS assay to identify small molecule agonists of the androgen receptor (AR) signaling pathway in the presence of an antagonist (AID 1259381; calls by dose curve; further: nearly all actives have a fitted effect of over 15% in size). A digest of the protocol: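 MDA-kb2 human breast carcinoma cells carrying an MMTV-luciferase reporter (AR- and GR-responsive) were treated with compounds at 15 concentrations plus 3.0uM final nilutamide for 16hr at 37C without CO2; luminescence was read after ONE-Glo addition.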

Assay [5] in a line: qHTS assay to identify small molecule antagonists of the estrogen receptor beta (ER-beta) signaling pathway - cell viability counter screen (AID 1259382). Further: nearly all actives have a fitted effect of over 55% in size. Further: potency means the concentration at half of the fitted maximal effect. Summed up: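 ER-beta-UAS-bla HEK293T cells (2,000/well, 2% charcoal-stripped FBS) were pre-incubated 6 hr at 37C, then given compound plus 1nM final 17-beta-estradiol for 16 hr. Viability was read in the same wells by CellTiter-Glo luminescence after 30 min at room temperature.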

Assay [6] concerns the target Estrogen receptor (Homo sapiens) (UniProt P03372). Kind of assay: qHTS assay to identify small molecule agonists of the estrogen receptor alpha (ER-alpha) signaling pathway in the presence of an antagonist (AID 1259383; calls by dose curve; further: top concentration of the series differs between compounds; nearly all actives have a fitted effect of over 15% in size). Summed up: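 VM7Luc4E2 cells (endogenous full-length ER-alpha, 4×ERE-luciferase) were precultured 5 days in phenol red-free medium with 10% charcoal-stripped FBS, given 10.0nM ICI-182,780 (final), then treated with compounds at 15 concentrations for 22hr at 37C; luminescence read with ONE-Glo.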

Assay [7] is described as follows: qHTS assay to identify small molecule agonists of the estrogen receptor alpha (ER-alpha) signaling pathway in the presence of an antagonist - cell viability counter screen (AID 1259386).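 Further: cells exposed to compounds for 22 h at 37 °C before the viability read; nearly all actives have a fitted effect of over 30% in size.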 Further: potency means the concentration at half of the fitted maximal effect. Summed up: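 VM7Luc4E2 cells (endogenous full-length ER-alpha, 4×ERE-luciferase) were held 5 days in phenol red-free medium with 10% charcoal-stripped FBS, plated, then given 10.0nM ICI-182,780 and compounds at 15 concentrations for 22hr at 37C; viability read by CellTiter-Fluor fluorescence.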

Assay [8] can be described thus: qHTS assay to identify small molecule agonists of the progesterone receptor (PR) signaling pathway - cell viability counter screen (AID 1346799; calls by dose curve; further: nearly all actives have a fitted effect of over 45% in size; further: potency means the concentration at half of the fitted maximal effect). A digest of the protocol:
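Luminescence from CellTiter-Glo, added after the beta-lactamase FRET read in the same wells, gave cytotoxicity in PR-UAS-bla HEK293T cells treated with compounds for 16 hr at 37C.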

For assay [9], the target named is Thyrotropin-releasing hormone receptor (Homo sapiens) (UniProt P34981). Kind of assay: qHTS assay to identify small molecule antagonists of the thyrotropin-releasing hormone receptor (TRHR) signaling pathway (AID 1346877; active means well fitted inhibition curve with a large enough effect in the repeat runs, not every such curve was filed as active; further: series mostly up to about 51 µM). A digest of the protocol: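 TRHR-expressing HEK293 cells were seeded, cultured 18 h at 37 °C, then loaded with calcium dye for 2 h. Compounds were pre-incubated 5 min at room temperature before 1 nM TRH (final) was added, and kinetic fluorescence was recorded for 3 min.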
Chain of Thyrotropin-releasing hormone receptor (Homo sapiens) (P34981 whole entry, looked up): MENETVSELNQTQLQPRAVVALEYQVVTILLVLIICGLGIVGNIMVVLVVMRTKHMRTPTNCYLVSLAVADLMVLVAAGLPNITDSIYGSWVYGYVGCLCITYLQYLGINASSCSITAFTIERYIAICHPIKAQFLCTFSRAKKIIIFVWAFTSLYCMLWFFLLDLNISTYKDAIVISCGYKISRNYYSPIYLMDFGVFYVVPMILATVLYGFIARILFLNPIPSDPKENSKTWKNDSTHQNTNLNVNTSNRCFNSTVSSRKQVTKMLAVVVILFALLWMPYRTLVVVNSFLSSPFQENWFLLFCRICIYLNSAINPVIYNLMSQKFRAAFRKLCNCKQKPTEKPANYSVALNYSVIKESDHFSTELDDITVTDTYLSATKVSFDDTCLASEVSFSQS

Assay [10] shares this target. The experiment in a line: qHTS assay to identify small molecule agonists of the thyrotropin-releasing hormone receptor (TRHR) signaling pathway (AID 1346891; calls by dose curve; further: series mostly up to about 58 µM). Summed up:
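Intracellular calcium rise, read as fluorescence every second for 3 min, served as the agonist signal in dye-loaded HEK293 cells expressing TRHR; each compound ran at 15 concentrations in triplicate.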

Assay [11] is described as follows: qHTS assay to identify small molecule agonists or antagonists of the thyroid stimulating hormone receptor (TSHR) signaling pathway - wild type cell line counter screen (AID 1259384; calls by dose curve). Summed up: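 Counter screen in untransfected Hek293: compounds (15-point titration, triplicate) plus phosphodiesterase inhibitor Ro20-1724 added after 18 h plating; 30 min RT. Intracellular cAMP via competitive d2/cryptate immunoassay, 1 h incubation.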

Assay [12] in a line: qHTS assay to identify small molecule antagonists of the progesterone receptor (PR) signaling pathway - cell viability counter screen (AID 1346798). Further: nearly all actives have a fitted effect of over 50% in size. Further: potency means the concentration at half of the fitted maximal effect. A digest of the protocol: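 HEK293T PR-UAS-bla, 2% charcoal-stripped FBS; 4 hr pre-plate; cpd + R5020, 16 h 37C; LiveBLAzer read first; then CellTiter-Glo 30 min RT, luminescence.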
Assay [13] in a line: qHTS assay to identify small molecule antagonists of the TGF-beta/Smad signaling pathway - cell viability counter screen (AID 1346824). Further: nearly all actives have a fitted effect of over 50% in size. Further: potency means the concentration at half of the fitted maximal effect. Summed up:
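Cytotoxicity counter-screen run in the same wells as the beta-lactamase Smad reporter read: CellTiter-Glo luminescence after 30 min at room temperature. HEK 293T SBE-bla cells had 5 hr compound exposure at 37 C with TGF-beta1 (0.25 ng/mL stock).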

A short description of assay [14]: qHTS assay to identify small molecule agonists of the TGF-beta/Smad signaling pathway - cell viability counter screen (AID 1346829). Further: nearly all actives have a fitted effect of over 45% in size. Further: potency means the concentration at half of the fitted maximal effect. Summed up:
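Same-well cytotoxicity: CellTiter-Glo added after the 2 hr room-temperature beta-lactamase substrate step, luminescence measured 30 min later; cells had 5 hr of compound at 37 C.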

In assay [15] the target is Progesterone receptor (Homo sapiens) (UniProt P06401). The experiment in a line: qHTS assay to identify small molecule antagonists of the progesterone receptor (PR) signaling pathway (AID 1346795; active means well fitted inhibition curve with a large enough effect in the signal ratio in the repeat runs, not every such curve was filed as active; the % refers to the signal ratio; further: potency means the concentration at half of the fitted maximal effect). A digest of the protocol: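 Read-out is fluorescence from the LiveBLAzer B/G FRET substrate, cleaved by a UAS-controlled beta-lactamase in PR-UAS-bla HEK293T cells after 16 hr exposure to compound plus 1 nM promegestone (final), followed by 2 hr at room temperature.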
Chain of Progesterone receptor (Homo sapiens) (P06401 whole entry, looked up): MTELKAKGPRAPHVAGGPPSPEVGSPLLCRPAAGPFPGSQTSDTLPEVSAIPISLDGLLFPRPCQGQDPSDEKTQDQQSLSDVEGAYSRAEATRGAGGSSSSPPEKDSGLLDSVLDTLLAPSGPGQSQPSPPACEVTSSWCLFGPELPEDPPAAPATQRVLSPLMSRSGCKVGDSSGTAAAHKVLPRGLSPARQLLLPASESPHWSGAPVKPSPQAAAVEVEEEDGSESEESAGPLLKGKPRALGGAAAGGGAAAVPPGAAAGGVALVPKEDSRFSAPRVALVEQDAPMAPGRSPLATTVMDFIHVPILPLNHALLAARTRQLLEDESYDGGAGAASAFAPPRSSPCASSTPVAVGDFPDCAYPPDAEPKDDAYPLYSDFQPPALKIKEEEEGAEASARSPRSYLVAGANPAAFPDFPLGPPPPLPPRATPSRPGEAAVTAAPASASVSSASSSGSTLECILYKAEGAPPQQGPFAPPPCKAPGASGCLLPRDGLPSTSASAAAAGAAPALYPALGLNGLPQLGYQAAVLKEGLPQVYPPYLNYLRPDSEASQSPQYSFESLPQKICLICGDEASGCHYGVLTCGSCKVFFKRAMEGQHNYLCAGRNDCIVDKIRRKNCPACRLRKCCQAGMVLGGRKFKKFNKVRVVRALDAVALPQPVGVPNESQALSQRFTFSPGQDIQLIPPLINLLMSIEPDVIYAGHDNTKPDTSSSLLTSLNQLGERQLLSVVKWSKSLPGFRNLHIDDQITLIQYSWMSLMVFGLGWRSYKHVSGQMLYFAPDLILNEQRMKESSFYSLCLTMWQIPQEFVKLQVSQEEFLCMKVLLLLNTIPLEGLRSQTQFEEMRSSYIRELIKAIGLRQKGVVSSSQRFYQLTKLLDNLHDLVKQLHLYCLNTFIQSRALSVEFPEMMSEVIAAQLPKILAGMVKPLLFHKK

A short description of assay [16]: qHTS assay to identify small molecule agonists of the TGF-beta/Smad signaling pathway (AID 1346859; active means well fitted activation curve with a large enough effect in the signal ratio in the repeat runs, not every such curve was filed as active; the % refers to the signal ratio; further: series mostly up to about 77 µM). Summed up:
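SBE-bla HEK 293T, 4,000 cells/well, plated o/n; cpd in DMSO, 5 hr, 37 C/5% CO2; B/G FRET substrate 2 hr RT; ex 405, em 460/530 nm.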

The target in assay [17] is Estrogen receptor beta (Homo sapiens) (UniProt Q92731). Kind of assay: qHTS assay to identify small molecule agonists of the estrogen receptor beta (ER-beta) signaling pathway (AID 1259377; active means well fitted activation curve with a large enough effect in the signal ratio in the repeat runs, not every such curve was filed as active; the % refers to the signal ratio). Summed up: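 HEK293T ER-beta-UAS-bla; 2% charcoal-stripped FBS; cells pre-incubated 6 hr, compound 16 hr, 37C/5% CO2; LiveBLAzer B/G FRET substrate 2 h RT; fluorescence intensity read.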
Chain of Estrogen receptor beta (Homo sapiens) (Q92731 whole entry, looked up): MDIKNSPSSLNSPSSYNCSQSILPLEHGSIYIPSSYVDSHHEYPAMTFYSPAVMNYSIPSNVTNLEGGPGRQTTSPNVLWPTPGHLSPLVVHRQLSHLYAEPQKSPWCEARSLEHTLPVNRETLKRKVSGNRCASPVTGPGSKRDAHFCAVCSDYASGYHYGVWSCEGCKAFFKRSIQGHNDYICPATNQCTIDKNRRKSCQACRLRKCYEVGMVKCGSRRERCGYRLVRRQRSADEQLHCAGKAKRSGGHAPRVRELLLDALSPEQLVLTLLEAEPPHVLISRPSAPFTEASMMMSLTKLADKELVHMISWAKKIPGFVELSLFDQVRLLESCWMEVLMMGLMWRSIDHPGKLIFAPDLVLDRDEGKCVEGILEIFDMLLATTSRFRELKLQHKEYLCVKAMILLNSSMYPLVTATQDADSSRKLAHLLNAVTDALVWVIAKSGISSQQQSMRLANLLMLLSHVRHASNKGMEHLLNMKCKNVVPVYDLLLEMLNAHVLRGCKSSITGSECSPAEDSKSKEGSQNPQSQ

Assay [18] has as its target Thyrotropin receptor (Homo sapiens) (UniProt P16473). Kind of assay: qHTS assay to identify small molecule antagonists of the thyroid stimulating hormone receptor (TSHR) signaling pathway (AID 1259385; calls by dose curve; further: nearly all actives have a fitted effect of over 20% in size). A digest of the protocol: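 Antagonist mode: compound-treated TSHR-expressing HEK293 cells were stimulated with 1.5 ng/mL TSH (final) in presence of Ro20-1724 for 30 min at RT. HTRF cAMP detection after 1 h; each compound tested at 15 concentrations, triplicate.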

For assay [19], the target named is Progesterone receptor (Homo sapiens) (UniProt P06401). Kind of assay: qHTS assay to identify small molecule agonists of the progesterone receptor (PR) signaling pathway (AID 1346784; calls by dose curve; further: nearly all actives have a fitted effect of over 30% in size). A digest of the protocol:
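Beta-lactamase reporter read-out: after 16 hr compound treatment at 37C and a further 2 hr at room temperature with LiveBLAzer B/G FRET substrate, fluorescence was measured in PR-UAS-bla HEK 293T cells grown in 2% charcoal-stripped serum.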

Assay [20] has as its target Estrogen receptor beta (Homo sapiens) (UniProt Q92731). The experiment in a line: qHTS assay to identify small molecule antagonists of the estrogen receptor beta (ER-beta) signaling pathway (AID 1259378; active means well fitted inhibition curve with a large enough effect in the signal ratio in the repeat runs, not every such curve was filed as active; the % refers to the signal ratio). A digest of the protocol: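 Antagonist mode: compounds added to beta-lactamase reporter HEK293T ER-beta-UAS cells stimulated with E2 (1nM final), 16 hr at 37C. LiveBLAzer B/G FRET substrate, 2 hours room temperature, fluorescence read-out.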

A number with no mark means an inactive call. Records with an inconclusive call do not appear. Calls of active or inactive are those of the source. Unless noted, the call rests on the fitted dose curve; in most records, active means well fitted curve in the direction sought with a large enough effect in the repeat runs; inconclusive means weak or mixed curves; inactive means no such curve, though single readings can be large; an effect the other way counts as inactive or inconclusive.
On the % scale 0 is the no-effect control and ±100 the full control effect.

Chain of Thyrotropin receptor (Homo sapiens) (P16473 whole entry, looked up): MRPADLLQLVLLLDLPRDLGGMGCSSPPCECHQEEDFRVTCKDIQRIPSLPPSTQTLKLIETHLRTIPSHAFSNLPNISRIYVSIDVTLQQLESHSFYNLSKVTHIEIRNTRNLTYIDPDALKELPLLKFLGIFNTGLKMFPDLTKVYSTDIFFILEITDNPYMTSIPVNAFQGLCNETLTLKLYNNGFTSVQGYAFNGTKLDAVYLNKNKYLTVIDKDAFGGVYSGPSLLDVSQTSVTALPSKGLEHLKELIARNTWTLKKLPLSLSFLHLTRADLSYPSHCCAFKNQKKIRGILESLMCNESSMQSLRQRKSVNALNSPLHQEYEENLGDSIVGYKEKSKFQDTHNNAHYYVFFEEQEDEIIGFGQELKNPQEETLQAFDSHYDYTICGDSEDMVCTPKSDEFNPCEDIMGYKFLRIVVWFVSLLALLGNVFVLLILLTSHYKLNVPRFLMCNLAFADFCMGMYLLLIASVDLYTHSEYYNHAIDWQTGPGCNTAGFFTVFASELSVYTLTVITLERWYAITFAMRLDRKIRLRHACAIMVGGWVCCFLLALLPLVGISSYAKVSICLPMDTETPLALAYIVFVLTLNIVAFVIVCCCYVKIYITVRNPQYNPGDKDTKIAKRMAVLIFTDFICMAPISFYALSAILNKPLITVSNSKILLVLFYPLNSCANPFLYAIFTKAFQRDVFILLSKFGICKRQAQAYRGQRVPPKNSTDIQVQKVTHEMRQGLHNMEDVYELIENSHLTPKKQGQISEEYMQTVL
Chain of Estrogen receptor (Homo sapiens) (P03372 whole entry, looked up): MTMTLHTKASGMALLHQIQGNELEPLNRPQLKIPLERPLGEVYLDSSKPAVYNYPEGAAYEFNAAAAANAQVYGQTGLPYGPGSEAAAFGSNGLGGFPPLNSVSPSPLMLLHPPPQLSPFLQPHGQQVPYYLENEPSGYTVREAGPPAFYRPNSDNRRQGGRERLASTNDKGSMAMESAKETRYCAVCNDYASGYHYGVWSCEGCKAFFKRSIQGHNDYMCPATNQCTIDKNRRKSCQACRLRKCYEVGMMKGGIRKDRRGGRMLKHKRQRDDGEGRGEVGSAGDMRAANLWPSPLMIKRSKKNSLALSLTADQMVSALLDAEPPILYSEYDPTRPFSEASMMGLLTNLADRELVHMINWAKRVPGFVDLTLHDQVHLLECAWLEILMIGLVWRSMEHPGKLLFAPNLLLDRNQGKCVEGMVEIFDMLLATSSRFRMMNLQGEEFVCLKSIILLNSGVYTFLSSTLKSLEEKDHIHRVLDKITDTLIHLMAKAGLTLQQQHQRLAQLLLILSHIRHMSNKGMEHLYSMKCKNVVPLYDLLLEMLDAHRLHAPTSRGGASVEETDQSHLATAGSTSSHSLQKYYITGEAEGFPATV
Chain of Androgen receptor (Homo sapiens) (P10275 whole entry, looked up): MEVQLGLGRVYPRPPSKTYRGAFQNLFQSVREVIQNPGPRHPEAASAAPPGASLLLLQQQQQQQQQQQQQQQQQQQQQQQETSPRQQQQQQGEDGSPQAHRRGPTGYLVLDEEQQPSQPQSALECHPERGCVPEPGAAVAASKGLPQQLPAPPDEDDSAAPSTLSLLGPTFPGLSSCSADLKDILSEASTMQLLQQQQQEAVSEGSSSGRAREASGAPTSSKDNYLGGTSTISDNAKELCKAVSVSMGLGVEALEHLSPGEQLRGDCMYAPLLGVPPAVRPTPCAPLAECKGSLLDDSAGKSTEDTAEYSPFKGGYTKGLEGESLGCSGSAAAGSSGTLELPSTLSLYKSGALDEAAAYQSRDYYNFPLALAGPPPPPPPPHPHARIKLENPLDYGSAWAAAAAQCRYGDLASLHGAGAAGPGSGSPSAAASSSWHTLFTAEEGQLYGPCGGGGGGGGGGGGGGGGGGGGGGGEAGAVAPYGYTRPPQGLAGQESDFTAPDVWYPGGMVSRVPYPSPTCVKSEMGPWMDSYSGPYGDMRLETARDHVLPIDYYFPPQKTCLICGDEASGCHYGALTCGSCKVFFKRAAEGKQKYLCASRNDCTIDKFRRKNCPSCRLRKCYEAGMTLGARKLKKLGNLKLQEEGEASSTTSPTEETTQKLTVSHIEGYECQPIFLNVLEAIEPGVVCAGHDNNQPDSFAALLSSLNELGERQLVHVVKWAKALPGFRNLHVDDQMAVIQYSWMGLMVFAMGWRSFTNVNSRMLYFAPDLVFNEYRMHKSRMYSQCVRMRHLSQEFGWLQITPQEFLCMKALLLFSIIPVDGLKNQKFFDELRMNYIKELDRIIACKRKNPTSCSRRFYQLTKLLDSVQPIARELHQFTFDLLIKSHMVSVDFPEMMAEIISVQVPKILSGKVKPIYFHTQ

Take `CC(C)(c1ccc(O)c(-c2ccccc2)c1)c1ccc(O)c(-c2ccccc2)c1`: the Potency in assay [1] was 12.2 µM (active); in [2], 54.5 µM (active); in assay [3], 27.3 µM (active); in [5], 27.3 µM (active); in assay [7] it was 61.1 µM (active); in assay [8], 30.6 µM (active). Further, the Potency result in [4], in [6], in assay [9] and in assay [10] was “inactive” in each case.

Regarding `[Cl][Sn]([c]1ccccc1)([c]1ccccc1)[c]1ccccc1`, the Potency in assay [1] is 0.206 µM (active); in [2] it was 1.16 µM (active); in [3], 0.82 µM (active); in [5], 0.82 µM (active); in assay [7], 11.6 µM (active); in assay [12] it was 1.3 µM (active). The Potency in [8] was 1.64 µM (active); in [13] it was 2.61 µM (active); in [14], 2.61 µM (active). Moreover, the results for the activation in [4] and in [6] were -10.8% [at 19 µM] and -14.6% [at 19 µM], respectively. In addition, the cAMP activity change in assay [11] was 23.5% [at 18.9 µM].

As for `N#C/C=C/c1ccccc1`, the Potency entry in assay [1], in [2], in assay [3], in assay [4], in [5] and in assay [6] was “inactive” each time. Moreover, the Potency result in assay [7], in [15], in [8] and in assay [13] was “inactive” throughout. The compound was classed as inactive in [16].

For the compound `N#Cc1ccccc1Cl`, the Potency result in [1], in assay [17], in assay [3], in assay [5], in assay [18] and in [7] was “inactive” in each case. For the same compound, the Potency entry in assay [19], in [12], in assay [13], in assay [9] and in assay [10] was “inactive” throughout. Besides, the call in [11] and in assay [16] was inactive.

`CC(C)(C)OO`: the Potency entry in assay [1], in assay [20], in assay [3], in [4], in [5] and in [18] was “inactive” each time. The Potency entry in assay [7], in assay [19], in assay [15], in [8], in [13] and in [14] was “inactive” in each case. Further, the Potency result in [9] and in [10] was “inactive” in each case. Besides, the result in assay [11] and in assay [16] was inactive.

Turning to `O=[N+]([O-])c1ccc(Oc2ccc(C(F)(F)F)cc2[N+](=O)[O-])cc1`, the Potency in [1] is 61.1 µM (active); in assay [15] it was 7.7 µM (active). Further, the Potency entry in [17], in [3], in assay [5], in assay [6], in assay [18] and in assay [7] was “inactive” each time. Further, the Potency entry in [19], in [13], in assay [14] and in [9] was “inactive” each time. For the same compound, the result in [16] was inactive.

(Values after PubChem BioAssay (Tox21).)
